PubChem BioAssay (NCATS)
Values joined by “and” are separate entries in the source; they are usually repeats but may differ in a detail not shown here. Equal entries are not always repeated. Records with an inconclusive call do not appear. Active and inactive are the calls of the source. Unless noted, the call rests on the fitted dose curve; in most records, active means well fitted curve in the direction sought with a large enough effect; inconclusive means small, poorly fitted or top-dose-only effect, or another doubt; inactive means no such curve, though single readings can be large; an effect the other way counts as inactive or inconclusive.

Key:
[1] = P-glycoprotein substrates identified in KB-3-1 adenocarcinoma cell line, qHTS therapeutic library screen (AID 1346986); further: nearly all actives have a fitted effect of over 60% in size;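 further: potency means the concentration at half of the fitted maximal effect; potency is for cytotoxicity meaning loss of cell viability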
How it was run: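 Compounds were tested in dose-response against KB-3-1 and KB-8-5-11 cells at 37 degree C for 72 h, and viability was measured by luminescence. AC50 values came from curve fitting with class-based activity calls.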

[2] = P-glycoprotein substrates identified in KB-8-5-11 adenocarcinoma cell line, qHTS therapeutic library screen (AID 1346987); further: nearly all actives have a fitted effect of over 65% in size; further: potency means the concentration at half of the fitted maximal effect
How it was run: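 KB-8-5-11: colchicine-selected sub-line of KB-3-1 over-expressing P-gp; assay medium lacked colchicine. 72 h drug exposure at 37 degree C, CellTiter-Glo.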

[3] = Natriuretic polypeptide receptor (hNpr1) antagonism - Pilot counterscreen GloSensor control cell line (AID 1347045; calls by dose curve; further: series mostly up to about 38 µM)
How it was run: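 HEK293 cells carrying the GloSensor cGMP sensor (GIP/pGS-40F) were loaded with 2% GloSensor reagent for 2 h, exposed to compounds for 30 min, and then stimulated with 50 uM sodium nitroprusside for 20 min at room temperature.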

[4] = biological target: Atrial natriuretic peptide receptor 1 (Homo sapiens) (UniProt P16066); assay: Natriuretic polypeptide receptor (hNpr1) antagonism - Pilot screen (AID 1347049; calls by dose curve;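 further: agonist-evoked cGMP luminescence read 20 min after hNppA addition; series mostly up to about 58 µM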)
How it was run: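 HEK293 cells expressing hNpr1 and GloSensor cGMP luciferase, 1500/well, loaded with 2% GloSensor reagent 2 h, compound 30 min at room temperature; luminescence read before and 20 min after 0.1 nM hNppA stimulation.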

[5] = biological target: Atrial natriuretic peptide receptor 2 (Homo sapiens) (UniProt P20594); assay: Natriuretic polypeptide receptor (hNpr2) antagonism - Pilot subtype selectivity assay (AID 1347050; calls by dose curve; further: potency means the concentration at half of the fitted maximal effect)
How it was run: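 HEK293 cells expressing hNpr2 and a GloSensor cGMP luciferase sensor, 1500/well, preloaded 2 h with 2% GloSensor reagent, compound 30 min, then 1 nM hNppC for 20 min. Antagonism from luminescence after versus baseline pre-read; LOPAC in 1:5 titrations.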

[6] = NS1 protein of Zika virus - qHTS assay to identify small molecule inhibitors in human HEK 293 cells (AID 1347053); further: nearly all actives have a fitted effect of over 55% in size; further: potency means the concentration at half of the fitted maximal effect
How it was run: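 Following 20 h seeding, HEK 293 cells took compound, then 1 h later ZIKV MR766 (MOI = 0.5). Incubation ran 24 h at 37 C before TR-FRET detection of NS1; a drop in signal indicates inhibition.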

[7] = biological target: Tyrosine-protein phosphatase non-receptor type substrate 1 (Homo sapiens) + Leukocyte surface antigen CD47 (Homo sapiens) (UniProt P78324+Q08722); assay: CD47-SIRPalpha protein protein interaction - LANCE assay qHTS validation (AID 1347057; active means well fitted curve in the direction sought with a large enough effect in the signal ratio, with a control signal flat, not every such curve was filed as active; the % refers to the signal ratio; further: series mostly up to about 38 µM)
How it was run: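 First, His-tagged CD47 and Eu-labelled anti-His antibody met the compound for 30 min; next, site-specifically biotinylated SIRPalpha was added for 30 min; finally streptavidin-APC was added before reading the TR-FRET ratio.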

[8] = Identifying Small Molecule Inhibitors of Pancreatic Cancer Stem Cells (Panc1, Adherent) (AID 1259362); details: Potency: viability; further: potency means the concentration at half of the fitted maximal effect
How it was run: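 Luminescent ATP readout (CellTiter-Glo) quantifies surviving cells after a 48 h drug incubation. Normalization uses DMSO wells as no inhibition and media-only wells as full inhibition; bortezomib served as positive control.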

Measured: Potency

Chain of Tyrosine-protein phosphatase non-receptor type substrate 1 (Homo sapiens) + Leukocyte surface antigen CD47 (Homo sapiens) (P78324 whole entry, looked up): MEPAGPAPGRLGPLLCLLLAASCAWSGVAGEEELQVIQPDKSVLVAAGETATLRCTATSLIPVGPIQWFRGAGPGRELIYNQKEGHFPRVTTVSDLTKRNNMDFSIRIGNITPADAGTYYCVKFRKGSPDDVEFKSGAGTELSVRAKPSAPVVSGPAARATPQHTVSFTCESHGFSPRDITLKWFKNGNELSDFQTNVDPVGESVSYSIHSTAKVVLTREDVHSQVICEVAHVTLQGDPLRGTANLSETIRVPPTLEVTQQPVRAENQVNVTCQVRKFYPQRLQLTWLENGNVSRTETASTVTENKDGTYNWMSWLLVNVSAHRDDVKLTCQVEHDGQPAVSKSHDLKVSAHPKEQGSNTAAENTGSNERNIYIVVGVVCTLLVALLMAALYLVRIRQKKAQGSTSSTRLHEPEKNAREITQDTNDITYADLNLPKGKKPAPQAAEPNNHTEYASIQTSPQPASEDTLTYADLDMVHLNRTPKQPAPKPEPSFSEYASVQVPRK
Chain of Tyrosine-protein phosphatase non-receptor type substrate 1 (Homo sapiens) + Leukocyte surface antigen CD47 (Homo sapiens) (Q08722 whole entry, looked up): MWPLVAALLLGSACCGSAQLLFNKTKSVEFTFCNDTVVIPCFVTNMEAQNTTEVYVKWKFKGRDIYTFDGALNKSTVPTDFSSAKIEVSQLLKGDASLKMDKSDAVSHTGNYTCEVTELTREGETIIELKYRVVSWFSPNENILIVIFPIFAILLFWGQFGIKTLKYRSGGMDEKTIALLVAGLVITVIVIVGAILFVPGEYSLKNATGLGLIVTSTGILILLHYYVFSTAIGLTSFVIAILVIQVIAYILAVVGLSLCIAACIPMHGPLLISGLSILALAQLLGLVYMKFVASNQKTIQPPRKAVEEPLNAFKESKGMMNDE
Chain of Atrial natriuretic peptide receptor 2 (Homo sapiens) (P20594 whole entry, looked up): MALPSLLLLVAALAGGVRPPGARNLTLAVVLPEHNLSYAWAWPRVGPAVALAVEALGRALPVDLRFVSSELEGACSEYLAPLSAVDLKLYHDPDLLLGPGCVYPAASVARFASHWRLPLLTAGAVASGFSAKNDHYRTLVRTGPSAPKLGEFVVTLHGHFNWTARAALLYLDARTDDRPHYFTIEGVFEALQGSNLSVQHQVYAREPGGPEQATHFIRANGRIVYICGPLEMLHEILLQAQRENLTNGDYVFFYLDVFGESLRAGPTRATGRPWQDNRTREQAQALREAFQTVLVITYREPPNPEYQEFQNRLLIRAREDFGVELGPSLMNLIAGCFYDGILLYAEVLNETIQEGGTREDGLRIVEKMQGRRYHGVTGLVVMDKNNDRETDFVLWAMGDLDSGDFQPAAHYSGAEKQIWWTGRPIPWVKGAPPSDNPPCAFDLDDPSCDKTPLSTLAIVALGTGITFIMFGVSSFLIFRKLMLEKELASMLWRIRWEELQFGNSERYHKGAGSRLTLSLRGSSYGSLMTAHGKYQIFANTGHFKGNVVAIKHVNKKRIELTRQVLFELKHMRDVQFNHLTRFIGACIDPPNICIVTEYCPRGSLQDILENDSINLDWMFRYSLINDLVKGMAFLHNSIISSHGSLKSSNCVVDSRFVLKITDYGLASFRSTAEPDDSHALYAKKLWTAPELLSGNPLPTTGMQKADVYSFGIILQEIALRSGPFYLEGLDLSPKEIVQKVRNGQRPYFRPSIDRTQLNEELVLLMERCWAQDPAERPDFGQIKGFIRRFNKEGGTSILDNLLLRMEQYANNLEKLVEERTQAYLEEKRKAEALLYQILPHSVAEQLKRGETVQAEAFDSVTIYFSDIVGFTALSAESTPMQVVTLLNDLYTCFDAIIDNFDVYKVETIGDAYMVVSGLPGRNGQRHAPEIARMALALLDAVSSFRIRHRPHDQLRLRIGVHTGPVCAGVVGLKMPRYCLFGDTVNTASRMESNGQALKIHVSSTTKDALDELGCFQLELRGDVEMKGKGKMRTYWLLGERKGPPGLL
Chain of Atrial natriuretic peptide receptor 1 (Homo sapiens) (P16066 whole entry, looked up): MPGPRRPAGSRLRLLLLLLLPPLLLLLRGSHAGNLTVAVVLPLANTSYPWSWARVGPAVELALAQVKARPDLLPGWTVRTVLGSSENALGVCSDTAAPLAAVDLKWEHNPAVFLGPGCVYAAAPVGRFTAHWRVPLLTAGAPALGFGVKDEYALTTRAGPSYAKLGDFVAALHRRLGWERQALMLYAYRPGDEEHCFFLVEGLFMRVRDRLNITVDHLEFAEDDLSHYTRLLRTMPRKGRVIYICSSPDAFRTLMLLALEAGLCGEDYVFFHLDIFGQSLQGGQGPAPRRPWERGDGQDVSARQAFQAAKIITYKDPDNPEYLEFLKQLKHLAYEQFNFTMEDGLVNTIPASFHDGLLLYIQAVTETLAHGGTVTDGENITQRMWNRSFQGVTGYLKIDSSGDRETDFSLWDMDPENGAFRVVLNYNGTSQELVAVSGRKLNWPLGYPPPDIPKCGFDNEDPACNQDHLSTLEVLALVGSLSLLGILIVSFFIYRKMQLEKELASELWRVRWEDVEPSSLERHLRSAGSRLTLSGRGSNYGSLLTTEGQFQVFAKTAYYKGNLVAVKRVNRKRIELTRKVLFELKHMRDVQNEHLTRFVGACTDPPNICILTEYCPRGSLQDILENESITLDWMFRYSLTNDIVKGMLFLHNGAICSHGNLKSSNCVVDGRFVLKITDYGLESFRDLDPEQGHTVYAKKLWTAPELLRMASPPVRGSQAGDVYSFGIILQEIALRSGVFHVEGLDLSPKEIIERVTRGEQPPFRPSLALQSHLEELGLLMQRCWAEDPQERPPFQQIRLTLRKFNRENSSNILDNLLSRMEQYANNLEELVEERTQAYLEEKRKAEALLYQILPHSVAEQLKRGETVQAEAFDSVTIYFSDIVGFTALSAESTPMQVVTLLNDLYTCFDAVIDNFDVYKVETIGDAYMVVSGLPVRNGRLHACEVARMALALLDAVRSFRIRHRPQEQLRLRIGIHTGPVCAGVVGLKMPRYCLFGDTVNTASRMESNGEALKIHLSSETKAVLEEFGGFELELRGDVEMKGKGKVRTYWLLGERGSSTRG

Clc1cccc(Cl)c1NC1=NCCN1
not listed: [8]
inactive: all other assays above

COc1ccc([C@@H]2CC(=O)c3c(O)cc(O[C@@H]4O[C@H](CO[C@@H]5O[C@@H](C)[C@H](O)[C@@H](O)[C@@H]5O)[C@@H](O)[C@H](O)[C@@H]4O)cc3O2)cc1O
inactive: [1] | [2] | [6]

OC(CCN1CCCCC1)(c1ccccc1)C1CC2C=CC1C2 (stereo not drawn)
not listed: [4] | [8]
inactive: all other assays above

O=NN(CCCl)C(=O)NCCCl
inactive: [2] | [3] | [5] | [6] | [7]

NS(=O)(=O)c1cc2c(cc1Cl)NC=NS2(=O)=O
inactive: [1] | [2] | [5] | [6] | [7]

O=C1CCC(N2C(=O)c3ccccc3C2=O)C(=O)N1 (stereo not drawn)
inactive: [2] | [3] | [5] | [6] | [7]

CNC(=O)c1ccccc1Sc1ccc2c(/C=C/c3ccccn3)n[nH]c2c1
active: [2] 18.4 µM and 7.31 µM

CCOc1cc(N2CCC(O)CC2)ccc1Nc1ncc2c(n1)N(C)c1ccccc1C(=O)N2C
active: [1] 8.2 µM | [2] 18.4 µM
inactive: [6]

NCCc1ccc(O)c(O)c1
inactive: [2] | [3] | [5] | [6] | [7]

CCOC(=O)N1CCC(=C2c3ccc(Cl)cc3CCc3cccnc32)CC1
inactive: [1] | [3] | [5] | [6] | [7]

Cc1cn[nH]c1
not listed: [4] | [8]
inactive: all other assays above

COc1ccc(-c2ccc3c(N4CCOCC4)nc(N4C[C@@H](C)O[C@@H](C)C4)nc3n2)cc1CO
active: [2] 0.296 µM

CC(C=CC1=C(C)CCCC1(C)C)=CC=CC(C)=CC(=O)O
inactive: [1] | [2] | [6]

O=C1CCc2cc(OCCCCc3nnnn3C3CCCCC3)ccc2N1
inactive: [2] | [3] | [5] | [6] | [7]

O=C(O)COCCN1CCN(C(c2ccccc2)c2ccc(Cl)cc2)CC1 (stereo not drawn)
inactive: [2] | [3] | [6] | [7]
active: [5] 13.1 µM

CCN(CC)CCCC(C)Nc1ccnc2cc(Cl)ccc12 (stereo not drawn)
inactive: [1] | [2] | [5] | [6]

Cc1cc(SCc2sc(-c3ccc(C(F)(F)F)cc3)nc2C)ccc1OCC(=O)O
inactive: [1] | [2] | [6]

CN1CCN(CCCN2c3ccccc3Sc3ccc(C(F)(F)F)cc32)CC1
inactive: [1] | [2] | [6]

OC[C@H](Cc1ccccc1)Nc1nc(Oc2ccc3c(c2)CCC3)nc2c1ncn2Cc1ccc(-c2ccccc2)cc1
active: [8] 1.32 µM | [6] 4.18 µM

C1COC(NC(C2CC2)C2CC2)=N1
not listed: [8]
inactive: all other assays above

CCCCNc1cc(C(=O)O)cc(S(N)(=O)=O)c1Oc1ccccc1
inactive: [2] | [3] | [5] | [6] | [7]

NC(=O)c1ccc(-c2nc(-c3ccc4c(c3)OCCO4)c(-c3ccccn3)[nH]2)cc1
inactive: [2] | [6]

N=c1nc(N2CCCCC2)cc(N)n1O
inactive: [5] | [6]

CCn1c(-c2nonc2N)nc2c(C#CC(C)(C)O)ncc(OC[C@H]3CCCNC3)c21
inactive: [2] | [6]

Cc1ccc(NC(=O)c2cccc(C(C)(C)C#N)c2)cc1Nc1ccc2ncn(C)c(=O)c2c1
active: [2] 16.6 µM
inactive: [6]

Nc1nc2ccc(OC(F)(F)F)cc2s1
inactive: [3] | [5] | [6] | [7]

CCn1cc(C(=O)O)c(=O)c2cc(F)c(N3CCNC(C)C3)c(F)c21 (stereo not drawn)
inactive: [3] | [5] | [6] | [7]

CN[C@@H](C)C(=O)N[C@H]1CCCC[C@H]2CC[C@@H](C(=O)N[C@@H](c3ccccc3)c3cn(CCCCc4ccc(CCCCn5cc([C@@H](NC(=O)[C@@H]6CC[C@@H]7CCCC[C@H](NC(=O)[C@H](C)NC)C(=O)N76)c6ccccc6)nn5)cc4)nn3)N2C1=O
inactive: [2] | [6]

Oc1ccc(C2CNCCc3c2cc(O)c(O)c3Cl)cc1 (stereo not drawn)
inactive: [3] | [5] | [6] | [7]

O=C(NOC[C@H](O)CO)c1ccc(F)c(F)c1Nc1ccc(I)cc1F
inactive: [2] | [6]
